# Assay results reported in PubChem BioAssay (NCATS).
# “And” between values parts separate entries of the source, which are not always exact repeats. Equal entries are not always repeated. Results filed as inconclusive are left out. The source holds several records for some structures; these can differ, active in one and inactive in another. The source made the active and inactive calls. Calls come from the whole dose curve; as a rule, active = well fitted curve in the direction sought with a large enough effect; inconclusive = small, poorly fitted or top-dose-only effect, or another doubt; inactive = no such curve, though single readings can be large; an effect the other way counts as inactive or inconclusive.
# Columns and labels:
# [1] = BET inhibitor-based combinations targeting novel dependencies in MECOM-rearranged (r) AML: SET-2 cell line (AID 2202231); conditions: SET-2 AML cells viability, CellTiter-Glo luminescence, 48 h; viability: stronger effect = lower value, concentration not given here; note: nearly all actives have a fitted effect of over 35% in size;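 for viability: plate controls were DMSO treated cells for no effect and wells without cells for full effect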
# How it was run: (§1)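 Readout: CellTiter-Glo luminescence. Exposure: 48 h, 11 concentrations, 500 cells/well. Metric: AUC and within-line Z-AUC after DMSO/empty-well normalization.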
# [2] = BET inhibitor-based combinations targeting novel dependencies in MECOM-rearranged (r) AML: OCI-AML3 cell line (AID 2202232); conditions: Potency: OCI-AML3 viability; note: nearly all actives have a fitted effect of over 35% in size
# How it was run: as §1
# [3] = BET inhibitor-based combinations targeting novel dependencies in MECOM-rearranged (r) AML: MV-4-11 cell line (AID 2202233); note: nearly all actives have a fitted effect of over 45% in size
# How it was run: (§2)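 Seeding density was 500 cells/well, and drug exposure lasted 48 hr under standard culture conditions. Read-out used CellTiter-Glo reagent with a 15 min room-temperature incubation before luminescence measurement; AUC and Z-AUC summarize the normalized responses.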
# [4] = BET inhibitor-based combinations targeting novel dependencies in MECOM-rearranged (r) AML: UCSD-AML1 cell line (AID 2202235); note: nearly all actives have a fitted effect of over 40% in size
# How it was run: as §2
# [5] = BET inhibitor-based combinations targeting novel dependencies in MECOM-rearranged (r) AML: AML-191 cell line (AID 2202236; note: nearly all actives have a fitted effect of over 35% in size)
# How it was run: as §1
# [6] = BET inhibitor-based combinations targeting novel dependencies in MECOM-rearranged (r) AML: AML-194 cell line (AID 2202237; note: nearly all actives have a fitted effect of over 40% in size)
# How it was run: as §1
# Potency is the fitted concentration of half-maximal effect.
Compound,viability [1],Potency [2],Potency [3],Potency [4],Potency [5],Potency [6],Potency [1]
O=C(O)/C(S)=C/c1ccc(I)cc1,112% (inactive),inactive,inactive,inactive,inactive,,
CCc1c(-c2ccccc2C)nc2c(C#N)c[nH]n2c1=O,112% (inactive) and 125% (inactive),inactive,inactive,1.2 nM (active) and inactive,inactive,inactive,
CC[C@]12C=CCN3CC[C@@]4(c5cc([C@@]6(C(=O)OC)CC7C[C@@H](C(C)(F)F)CN(Cc8c6[nH]c6ccccc86)C7)c(OC)cc5N(C)[C@H]4[C@@](O)(C(=O)OC)[C@@H]1OC(C)=O)[C@@H]32 (stereo not given in full),,296 nM (active),417 nM (active),468 nM (active),372 nM (active),332 nM (active),1660 nM (active)
COc1ccc(C(=O)N2CCN(c3ccc4c(c3)CCC(=O)N4)CC2)cc1OC,105% (inactive),inactive,inactive,inactive,inactive,inactive,
Cn1cc(C2=C(c3cn(C)c4cc([N+](=O)[O-])ccc34)C(=O)NC2=O)c2ccccc21,,662 nM (active),833 nM (active),833 nM (active),662 nM (active),417 nM (active),2350 nM (active)
NC1CCCN(c2c(/C=C3\SC(=O)NC3=O)cccc2-c2ccccc2)C1 (stereo not given),,235 nM (active),1180 nM (active),590 nM (active),18600 nM (active),,5900 nM (active)
CNCCn1c(=O)c2cc(OC)c(OC)cc2c2cnc3cc4c(cc3c21)OCO4,,21.5 nM (active),15.2 nM (active),19.1 nM (active),24.1 nM (active),24.1 nM (active),24.1 nM (active)
CCNCCS(=O)(=O)NC[C@@]1(c2ccccc2)SC(NC(=O)C(C)(C)C)=NN1C(=O)C(C)(C)C,,4.2 nM (active),4.2 nM (active),4.7 nM (active),20.9 nM (active),,118 nM (active)
NC[C@H]1O[C@H](O[C@H]2[C@H](O)[C@@H](O[C@H]3O[C@H](CO)[C@@H](O)[C@H](N)[C@H]3O)[C@H](N)C[C@@H]2N)[C@H](N)C[C@@H]1O,115% (inactive),inactive,inactive,inactive,inactive,,
CS(=O)(=O)Nc1cc2occ(NC=O)c(=O)c2cc1Oc1ccccc1,101% (inactive),inactive,inactive,inactive,inactive,inactive,
Cc1c(C(=O)Nc2ccc(Oc3ccnc4[nH]cc(-c5ccccc5)c34)c(F)c2)c(=O)n(-c2ccc(F)cc2)n1C,96.3% (inactive),20900 nM (active),74.2 nM (active),,590 nM (active),1660 nM (active),
CN(C)C[C@@H]1CCn2cc(c3ccccc32)C2=C(C(=O)NC2=O)c2cn(c3ccccc23)CCO1,,20900 nM (active),417 nM (active),,7420 nM (active),5900 nM (active),8330 nM (active)
CN1CCN(c2ccc3nc(-c4cc(C(C)(C)C)c(OCCCC(=O)NCCCN=[N+]=[N-])c(C(C)(C)C)c4)[nH]c3c2)CC1,,10500 nM (active),7420 nM (active),,9340 nM (active),8330 nM (active),10500 nM (active)
O=c1[nH]c(=O)n([C@H]2C[C@H](O)[C@@H](CO)O2)cc1C(F)(F)F,,1660 nM (active),1050 nM (active),1480 nM (active),1320 nM (active),4680 nM (active),5900 nM (active)
C[C@H]1CNCCCN1S(=O)(=O)c1cccc2cncc(F)c12,113% (inactive),inactive,inactive,inactive,inactive,inactive,
COc1ccc(S(=O)(=O)N(C(C)=O)c2ccccc2/C=C/c2cc[n+]([O-])cc2)cc1,,1180 nM (active),1180 nM (active),1320 nM (active),1180 nM (active),833 nM (active),2630 nM (active)
COc1ccc(S(=O)(=O)Nc2cc(-c3csc(C#N)c3)ccc2C)cc1,,148 nM (active),235 nM (active),148 nM (active),132 nM (active),332 nM (active),209 nM (active)
C[C@H](NC(=O)c1c(N)nn2cccnc12)c1cc2cccc(C#Cc3cnn(C)c3)c2c(=O)n1-c1ccccc1,101% (inactive),51.2 nM (active),8110 nM (active),,1820 nM (active),7230 nM (active),
